Assay results reported in article PMC7862700, “An all-to-all approach to the identification of sequence-specific readers for epigenetic DNA modifications on cytosine”.

Key:
Experiment in all cases: DAPPL (digital affinity profiling via proximity ligation, sequencing); 10 mM Tris-HCl pH 7.5, 50 mM NaCl, 1 mM DTT, 4% glycerol, room temperature, 30 min; GST-TFs on glutathione beads, 16-mer random dsDNA library, 0.1% formaldehyde crosslink after washing; high values mean tight binding
FLI1 = target: T1, FLI1 (Homo sapiens, UniProt Q01543 1-452); conditions: protein: recombinant; tags: N-terminal GST; dsDNA, one strand shown
T1 sequence: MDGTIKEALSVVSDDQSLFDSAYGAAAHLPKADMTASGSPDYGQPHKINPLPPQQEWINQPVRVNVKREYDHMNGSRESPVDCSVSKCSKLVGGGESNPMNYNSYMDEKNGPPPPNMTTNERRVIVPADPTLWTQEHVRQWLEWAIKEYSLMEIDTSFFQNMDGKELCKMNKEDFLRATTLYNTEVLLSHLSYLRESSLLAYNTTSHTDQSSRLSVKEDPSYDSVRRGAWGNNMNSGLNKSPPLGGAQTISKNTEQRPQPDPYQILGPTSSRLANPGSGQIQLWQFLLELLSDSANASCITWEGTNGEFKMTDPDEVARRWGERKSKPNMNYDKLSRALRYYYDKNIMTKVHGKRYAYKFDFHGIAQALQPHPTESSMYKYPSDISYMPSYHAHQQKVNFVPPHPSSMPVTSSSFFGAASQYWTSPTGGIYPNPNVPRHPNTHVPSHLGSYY
Procedure, shortened: (§1)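 The binding signal reported is, for every hexamer, its read frequency for a factor over its read frequency for the tag-only sample. Reads came from pools of yeast-expressed, GST-fused human transcription factors on glutathione beads, barcoded with DNA and mixed with that sample, which were incubated with 200 nmole of a random double-stranded 16-mer DNA library in Tris/NaCl/DTT/glycerol buffer at room temperature for 30 min. After washing, the pools were crosslinked with 0.1% formaldehyde, proximity-ligated with BsaI/T4 ligase for 1 h at 37 °C, PCR-amplified and sequenced on an Illumina NextSeq500.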

ELK1 = target: T2, ELK1 (Homo sapiens, UniProt P19419 1-428); conditions: protein: recombinant; tags: N-terminal GST; dsDNA, one strand shown
T2 sequence: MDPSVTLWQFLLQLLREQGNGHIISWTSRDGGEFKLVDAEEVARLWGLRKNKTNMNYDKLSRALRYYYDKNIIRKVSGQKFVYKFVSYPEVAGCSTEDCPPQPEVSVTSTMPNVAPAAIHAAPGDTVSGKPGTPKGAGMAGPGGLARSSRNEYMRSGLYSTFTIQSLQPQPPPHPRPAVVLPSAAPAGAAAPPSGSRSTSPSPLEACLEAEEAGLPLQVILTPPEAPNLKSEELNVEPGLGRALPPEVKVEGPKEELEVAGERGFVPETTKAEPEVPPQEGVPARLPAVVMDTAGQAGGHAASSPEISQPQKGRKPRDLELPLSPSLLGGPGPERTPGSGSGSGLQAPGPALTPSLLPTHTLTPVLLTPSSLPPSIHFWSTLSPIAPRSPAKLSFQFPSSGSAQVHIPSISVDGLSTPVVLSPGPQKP
Procedure, shortened: as §1

GABPA = target: T3, GABPA (Homo sapiens, UniProt Q06546 1-454); conditions: protein: recombinant; tags: N-terminal GST; dsDNA, one strand shown
T3 sequence: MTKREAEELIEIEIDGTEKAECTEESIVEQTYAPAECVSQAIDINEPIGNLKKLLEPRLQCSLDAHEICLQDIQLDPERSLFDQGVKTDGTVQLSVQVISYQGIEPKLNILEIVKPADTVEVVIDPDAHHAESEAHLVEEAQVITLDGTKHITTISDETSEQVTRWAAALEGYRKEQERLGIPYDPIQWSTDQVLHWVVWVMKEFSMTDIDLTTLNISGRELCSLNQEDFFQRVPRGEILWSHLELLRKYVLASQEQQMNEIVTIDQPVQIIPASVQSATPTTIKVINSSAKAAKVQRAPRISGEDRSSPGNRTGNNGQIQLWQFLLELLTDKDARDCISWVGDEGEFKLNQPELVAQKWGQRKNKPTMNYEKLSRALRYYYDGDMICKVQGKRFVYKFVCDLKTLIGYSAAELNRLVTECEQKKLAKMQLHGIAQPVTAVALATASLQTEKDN
Procedure, shortened: as §1

ERG = target: T4, ERG (Homo sapiens, UniProt P11308 1-479); conditions: protein: recombinant; tags: N-terminal GST; dsDNA, one strand shown
T4 sequence: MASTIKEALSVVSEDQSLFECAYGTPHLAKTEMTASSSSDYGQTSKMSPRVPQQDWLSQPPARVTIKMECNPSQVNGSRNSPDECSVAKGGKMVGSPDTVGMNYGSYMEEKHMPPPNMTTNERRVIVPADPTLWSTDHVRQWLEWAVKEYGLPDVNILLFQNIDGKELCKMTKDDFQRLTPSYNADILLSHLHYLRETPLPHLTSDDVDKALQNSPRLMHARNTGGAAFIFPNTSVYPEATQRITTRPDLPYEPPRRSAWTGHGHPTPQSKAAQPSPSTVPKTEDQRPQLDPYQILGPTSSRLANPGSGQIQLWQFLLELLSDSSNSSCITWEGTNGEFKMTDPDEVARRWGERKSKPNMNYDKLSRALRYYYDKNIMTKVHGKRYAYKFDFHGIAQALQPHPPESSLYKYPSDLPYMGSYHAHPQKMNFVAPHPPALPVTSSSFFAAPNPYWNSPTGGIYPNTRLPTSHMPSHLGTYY
Procedure, shortened: as §1

ELF1 = ELF1 (Homo sapiens, UniProt P32519 1-619); conditions: protein: recombinant; tags: N-terminal GST; dsDNA, one strand shown
Sequence of ELF1 (P32519 whole entry): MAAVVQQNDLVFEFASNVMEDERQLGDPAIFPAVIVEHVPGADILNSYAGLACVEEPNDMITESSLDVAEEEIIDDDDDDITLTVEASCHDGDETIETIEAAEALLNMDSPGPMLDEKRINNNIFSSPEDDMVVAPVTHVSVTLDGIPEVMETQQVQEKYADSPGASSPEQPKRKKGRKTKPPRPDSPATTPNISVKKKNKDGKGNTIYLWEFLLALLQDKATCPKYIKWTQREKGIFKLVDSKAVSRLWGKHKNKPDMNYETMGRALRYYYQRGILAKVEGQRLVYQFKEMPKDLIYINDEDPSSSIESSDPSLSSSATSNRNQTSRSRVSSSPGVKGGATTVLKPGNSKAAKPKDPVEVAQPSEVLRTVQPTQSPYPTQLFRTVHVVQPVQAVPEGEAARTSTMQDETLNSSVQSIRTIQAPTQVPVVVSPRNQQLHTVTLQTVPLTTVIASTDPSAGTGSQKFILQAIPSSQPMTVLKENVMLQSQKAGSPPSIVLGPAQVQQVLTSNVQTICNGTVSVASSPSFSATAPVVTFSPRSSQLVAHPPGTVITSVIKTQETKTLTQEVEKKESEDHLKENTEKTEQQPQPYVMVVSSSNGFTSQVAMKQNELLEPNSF
Procedure, shortened: as §1

EHF = target: T5, EHF (Homo sapiens, UniProt Q9NZC4 1-300); conditions: protein: recombinant; tags: N-terminal GST; dsDNA, one strand shown
T5 sequence: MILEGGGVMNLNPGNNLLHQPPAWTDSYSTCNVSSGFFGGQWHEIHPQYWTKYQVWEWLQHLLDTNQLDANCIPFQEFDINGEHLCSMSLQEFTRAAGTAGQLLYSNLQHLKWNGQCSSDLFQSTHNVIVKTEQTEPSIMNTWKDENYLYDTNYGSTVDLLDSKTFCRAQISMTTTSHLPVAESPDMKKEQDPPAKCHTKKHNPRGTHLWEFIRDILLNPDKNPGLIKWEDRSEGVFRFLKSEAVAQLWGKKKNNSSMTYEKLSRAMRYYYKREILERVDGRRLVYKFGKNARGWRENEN
Procedure, shortened: as §1

SPI1 = SPI1 (Homo sapiens, UniProt P17947 1-270); conditions: protein: recombinant; tags: N-terminal GST; dsDNA, one strand shown
Procedure, shortened: as §1

SPIB = SPIB (Homo sapiens, UniProt Q01892 1-262); conditions: protein: recombinant; tags: N-terminal GST; dsDNA, one strand shown
Sequence of SPIB (Q01892 whole entry): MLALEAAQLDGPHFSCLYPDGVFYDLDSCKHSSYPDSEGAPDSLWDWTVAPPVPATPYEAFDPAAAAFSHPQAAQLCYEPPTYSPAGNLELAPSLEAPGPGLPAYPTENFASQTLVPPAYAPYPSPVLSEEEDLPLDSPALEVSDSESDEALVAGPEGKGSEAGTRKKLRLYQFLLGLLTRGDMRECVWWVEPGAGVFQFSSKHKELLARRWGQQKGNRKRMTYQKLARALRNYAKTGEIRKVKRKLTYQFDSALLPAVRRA
Procedure, shortened: as §1

ELK3 = target: T6, ELK3 (Homo sapiens, UniProt P41970 1-407); conditions: protein: recombinant; tags: N-terminal GST; dsDNA, one strand shown
T6 sequence: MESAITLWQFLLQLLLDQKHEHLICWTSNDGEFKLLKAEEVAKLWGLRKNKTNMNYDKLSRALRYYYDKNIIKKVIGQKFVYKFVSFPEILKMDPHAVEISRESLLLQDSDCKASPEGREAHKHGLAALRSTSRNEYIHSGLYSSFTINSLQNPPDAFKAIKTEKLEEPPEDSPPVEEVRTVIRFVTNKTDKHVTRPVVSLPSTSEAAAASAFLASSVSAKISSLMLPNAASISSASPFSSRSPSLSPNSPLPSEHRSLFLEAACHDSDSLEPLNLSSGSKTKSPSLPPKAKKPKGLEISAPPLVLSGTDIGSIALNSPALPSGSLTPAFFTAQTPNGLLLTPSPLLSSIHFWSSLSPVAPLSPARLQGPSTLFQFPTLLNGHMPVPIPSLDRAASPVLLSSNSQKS
Procedure, shortened: as §1

FEV = target: T7, FEV (Homo sapiens, UniProt Q99581 1-238); conditions: protein: recombinant; tags: N-terminal GST; dsDNA, one strand shown
T7 sequence: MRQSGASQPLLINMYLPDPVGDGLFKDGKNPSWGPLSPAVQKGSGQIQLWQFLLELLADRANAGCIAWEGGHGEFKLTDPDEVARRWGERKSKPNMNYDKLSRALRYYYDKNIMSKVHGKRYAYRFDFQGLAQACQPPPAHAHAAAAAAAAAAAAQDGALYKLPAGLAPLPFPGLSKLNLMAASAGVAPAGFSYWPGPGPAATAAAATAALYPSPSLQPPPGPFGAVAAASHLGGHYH
Procedure, shortened: as §1

ETV5 = ETV5 (Homo sapiens, UniProt P41161 1-510); conditions: protein: recombinant; tags: N-terminal GST; dsDNA, one strand shown
Sequence of ETV5 (P41161 whole entry): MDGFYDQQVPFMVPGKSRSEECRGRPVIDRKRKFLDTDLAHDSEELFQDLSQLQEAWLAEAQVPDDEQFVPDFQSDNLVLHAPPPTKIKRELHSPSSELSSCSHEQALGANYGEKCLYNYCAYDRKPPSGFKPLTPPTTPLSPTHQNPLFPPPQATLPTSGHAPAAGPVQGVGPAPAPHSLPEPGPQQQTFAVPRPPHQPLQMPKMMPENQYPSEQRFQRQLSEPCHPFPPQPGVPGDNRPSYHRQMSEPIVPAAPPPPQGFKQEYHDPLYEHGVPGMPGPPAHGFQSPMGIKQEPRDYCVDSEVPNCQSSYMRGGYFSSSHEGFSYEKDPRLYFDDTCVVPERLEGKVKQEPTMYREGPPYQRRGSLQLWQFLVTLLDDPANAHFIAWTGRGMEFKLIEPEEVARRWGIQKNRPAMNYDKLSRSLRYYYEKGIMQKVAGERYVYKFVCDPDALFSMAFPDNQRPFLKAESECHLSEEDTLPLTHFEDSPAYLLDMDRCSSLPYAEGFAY
Procedure, shortened: as §1

HSF1 = HSF1 (Homo sapiens, UniProt Q00613 1-529); conditions: protein: recombinant; tags: N-terminal GST; chain copies: 3; dsDNA, one strand shown
Sequence of HSF1 (Q00613 whole entry): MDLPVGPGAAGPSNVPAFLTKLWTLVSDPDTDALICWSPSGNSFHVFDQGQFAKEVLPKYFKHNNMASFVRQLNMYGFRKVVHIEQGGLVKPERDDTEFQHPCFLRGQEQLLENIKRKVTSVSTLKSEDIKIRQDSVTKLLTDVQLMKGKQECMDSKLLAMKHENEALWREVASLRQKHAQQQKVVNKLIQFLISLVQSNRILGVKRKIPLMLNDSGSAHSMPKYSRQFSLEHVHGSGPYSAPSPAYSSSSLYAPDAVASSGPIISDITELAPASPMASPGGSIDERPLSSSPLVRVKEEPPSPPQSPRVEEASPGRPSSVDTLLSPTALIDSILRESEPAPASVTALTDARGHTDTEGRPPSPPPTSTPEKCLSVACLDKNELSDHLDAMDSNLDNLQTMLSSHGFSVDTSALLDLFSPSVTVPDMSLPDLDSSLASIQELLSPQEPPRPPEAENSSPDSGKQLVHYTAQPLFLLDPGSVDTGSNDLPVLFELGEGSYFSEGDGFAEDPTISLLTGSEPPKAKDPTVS
Procedure, shortened: as §1

SPIC = target: T8, SPIC (Homo sapiens, UniProt Q8N5J4 1-248); conditions: protein: recombinant; tags: N-terminal GST; dsDNA, one strand shown
T8 sequence: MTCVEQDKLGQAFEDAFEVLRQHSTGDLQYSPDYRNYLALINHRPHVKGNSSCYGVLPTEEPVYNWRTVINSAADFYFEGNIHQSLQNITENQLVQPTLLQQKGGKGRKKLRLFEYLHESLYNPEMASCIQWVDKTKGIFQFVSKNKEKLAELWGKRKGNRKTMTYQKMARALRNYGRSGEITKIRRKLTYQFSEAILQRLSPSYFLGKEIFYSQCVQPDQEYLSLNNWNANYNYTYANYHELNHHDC
Procedure, shortened: as §1

ELF4 = ELF4 (Homo sapiens, UniProt Q99607 1-663); conditions: protein: recombinant; tags: N-terminal GST; dsDNA, one strand shown
Sequence of ELF4 (Q99607 whole entry): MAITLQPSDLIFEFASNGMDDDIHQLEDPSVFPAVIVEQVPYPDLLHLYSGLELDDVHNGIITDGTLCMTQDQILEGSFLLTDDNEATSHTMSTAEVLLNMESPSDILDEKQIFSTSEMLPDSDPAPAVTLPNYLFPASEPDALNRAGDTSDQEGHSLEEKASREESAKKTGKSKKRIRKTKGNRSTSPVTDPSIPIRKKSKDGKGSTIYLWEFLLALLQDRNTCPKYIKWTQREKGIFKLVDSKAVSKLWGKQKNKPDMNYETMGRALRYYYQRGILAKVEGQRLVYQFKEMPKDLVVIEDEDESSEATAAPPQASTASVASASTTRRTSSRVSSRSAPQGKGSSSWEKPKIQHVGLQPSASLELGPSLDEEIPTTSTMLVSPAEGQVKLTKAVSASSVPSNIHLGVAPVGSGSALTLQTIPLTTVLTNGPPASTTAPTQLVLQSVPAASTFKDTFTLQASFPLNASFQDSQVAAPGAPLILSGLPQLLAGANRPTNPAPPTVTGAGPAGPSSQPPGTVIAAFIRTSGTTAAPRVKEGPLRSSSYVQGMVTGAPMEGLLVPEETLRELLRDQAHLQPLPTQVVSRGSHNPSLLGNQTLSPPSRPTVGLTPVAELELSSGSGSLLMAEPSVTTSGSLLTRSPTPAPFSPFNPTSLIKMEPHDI
Procedure, shortened: as §1

ELK4 = target: T9, ELK4 (Homo sapiens, UniProt P28324-2 1-405); conditions: protein: recombinant; tags: N-terminal GST; dsDNA, one strand shown
T9 sequence: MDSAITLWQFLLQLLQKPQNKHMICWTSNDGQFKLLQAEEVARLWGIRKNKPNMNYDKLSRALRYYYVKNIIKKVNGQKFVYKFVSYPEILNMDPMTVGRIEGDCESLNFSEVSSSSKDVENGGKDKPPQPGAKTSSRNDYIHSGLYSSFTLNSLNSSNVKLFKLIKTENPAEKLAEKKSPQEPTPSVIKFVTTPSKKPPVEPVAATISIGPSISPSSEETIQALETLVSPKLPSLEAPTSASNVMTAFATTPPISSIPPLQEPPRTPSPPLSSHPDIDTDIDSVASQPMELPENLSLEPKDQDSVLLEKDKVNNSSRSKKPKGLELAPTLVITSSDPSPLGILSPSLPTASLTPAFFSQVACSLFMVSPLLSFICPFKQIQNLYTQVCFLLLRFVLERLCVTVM
Procedure, shortened: as §1

ETV2 = target: T10, ETV2 (Homo sapiens, UniProt O00321 1-342); conditions: protein: recombinant; tags: N-terminal GST; dsDNA, one strand shown
T10 sequence: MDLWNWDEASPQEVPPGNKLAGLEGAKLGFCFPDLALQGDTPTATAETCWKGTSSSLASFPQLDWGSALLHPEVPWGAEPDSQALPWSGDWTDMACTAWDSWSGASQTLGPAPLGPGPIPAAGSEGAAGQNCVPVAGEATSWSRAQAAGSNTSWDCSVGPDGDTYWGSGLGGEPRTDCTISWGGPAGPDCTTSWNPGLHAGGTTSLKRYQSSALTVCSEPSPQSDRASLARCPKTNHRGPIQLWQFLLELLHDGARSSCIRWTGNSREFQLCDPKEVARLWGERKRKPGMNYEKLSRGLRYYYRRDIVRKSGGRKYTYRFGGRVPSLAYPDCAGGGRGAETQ
Procedure, shortened: as §1

ELF3 = target: T11, ELF3 (Homo sapiens, UniProt P78545 1-371); conditions: protein: recombinant; tags: N-terminal GST; dsDNA, one strand shown
T11 sequence: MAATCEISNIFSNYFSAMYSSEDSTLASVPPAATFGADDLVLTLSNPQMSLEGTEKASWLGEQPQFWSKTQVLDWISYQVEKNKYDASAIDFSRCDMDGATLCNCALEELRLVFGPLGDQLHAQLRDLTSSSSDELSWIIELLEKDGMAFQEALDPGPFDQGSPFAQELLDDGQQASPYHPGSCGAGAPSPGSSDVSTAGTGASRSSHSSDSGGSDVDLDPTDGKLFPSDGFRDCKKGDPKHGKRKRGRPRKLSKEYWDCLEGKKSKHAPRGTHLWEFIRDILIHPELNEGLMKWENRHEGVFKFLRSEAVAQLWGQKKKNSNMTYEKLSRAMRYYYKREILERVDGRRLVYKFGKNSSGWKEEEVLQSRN
Procedure, shortened: as §1

CRX = CRX (Homo sapiens, UniProt O43186 1-299); conditions: protein: recombinant; tags: N-terminal GST; dsDNA, one strand shown
Sequence of CRX (O43186 whole entry): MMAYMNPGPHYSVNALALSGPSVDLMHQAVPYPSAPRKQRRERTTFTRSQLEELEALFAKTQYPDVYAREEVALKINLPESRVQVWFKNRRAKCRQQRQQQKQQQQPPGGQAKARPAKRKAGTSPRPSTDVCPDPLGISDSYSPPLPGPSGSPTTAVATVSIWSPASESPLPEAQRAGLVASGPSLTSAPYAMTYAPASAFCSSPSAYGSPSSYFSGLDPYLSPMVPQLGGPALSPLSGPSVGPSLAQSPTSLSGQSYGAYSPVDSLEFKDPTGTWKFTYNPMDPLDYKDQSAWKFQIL
Procedure, shortened: as §1

ETV1 = ETV1 (Homo sapiens, UniProt P50549 1-477); conditions: protein: recombinant; tags: N-terminal GST; dsDNA, one strand shown
Sequence of ETV1 (P50549 whole entry): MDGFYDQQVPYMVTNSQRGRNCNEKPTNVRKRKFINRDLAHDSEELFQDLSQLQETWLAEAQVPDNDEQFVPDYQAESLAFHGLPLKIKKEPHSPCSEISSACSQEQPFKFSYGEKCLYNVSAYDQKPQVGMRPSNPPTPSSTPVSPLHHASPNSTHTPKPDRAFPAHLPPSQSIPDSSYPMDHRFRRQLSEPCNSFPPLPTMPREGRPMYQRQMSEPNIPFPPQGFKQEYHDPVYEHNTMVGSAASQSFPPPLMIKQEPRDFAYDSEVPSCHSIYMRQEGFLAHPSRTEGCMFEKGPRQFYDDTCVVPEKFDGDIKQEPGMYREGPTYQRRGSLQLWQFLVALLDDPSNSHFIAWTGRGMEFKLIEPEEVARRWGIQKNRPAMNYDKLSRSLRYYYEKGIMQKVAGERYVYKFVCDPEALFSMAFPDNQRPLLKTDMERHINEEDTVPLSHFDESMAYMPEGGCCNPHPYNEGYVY
Procedure, shortened: as §1

## CGATCC
FLI1
  binding signal: 1.26 fold enrichment (6-mer frequency, TF over GST control)
ELK1
  binding signal: 1.14 fold enrichment (6-mer frequency, TF over GST control)
GABPA
  binding signal: 1.19 fold enrichment (6-mer frequency, TF over GST control)
ERG
  binding signal: 1.21 fold enrichment (6-mer frequency, TF over GST control)
ELF1
  binding signal: 1.27 fold enrichment (6-mer frequency, TF over GST control)
EHF
  binding signal: 1.22 fold enrichment (6-mer frequency, TF over GST control)
SPI1
  binding signal: 1.25 fold enrichment (6-mer frequency, TF over GST control)
SPIB
  binding signal: 1.22 fold enrichment (6-mer frequency, TF over GST control)
ELK3
  binding signal: 1.38 fold enrichment (6-mer frequency, TF over GST control)
FEV
  binding signal: 1.2 fold enrichment (6-mer frequency, TF over GST control)
ETV5
  binding signal: 1.19 fold enrichment (6-mer frequency, TF over GST control)
HSF1
  binding signal: 1.31 fold enrichment (6-mer frequency, TF over GST control)
SPIC
  binding signal: 1.11 fold enrichment (6-mer frequency, TF over GST control)
ELF4
  binding signal: 1.21 fold enrichment (6-mer frequency, TF over GST control)
ELK4
  binding signal: 1.11 fold enrichment (6-mer frequency, TF over GST control)
ETV2
  binding signal: 1.19 fold enrichment (6-mer frequency, TF over GST control)
ELF3
  binding signal: 1.08 fold enrichment (6-mer frequency, TF over GST control)
CRX
  binding signal: 1.27 fold enrichment (6-mer frequency, TF over GST control)
ETV1
  binding signal: 1.25 fold enrichment (6-mer frequency, TF over GST control)
